Measurements taken from PubChem BioAssay (Tox21).
Values joined by “and” are separate entries in the source; they are usually repeats but may differ in a detail not shown here. Equal entries are not always repeated. Inconclusive results are not listed. Active and inactive are the calls of the source. Unless noted, calls follow the shape of the full dose curve.

Key:
[1] = Nuclear factor erythroid 2-related factor 2/antioxidant responsive element (Nrf2/ARE) small molecule agonists: qHTS cell viability counter screen in human keratinocytes (AID 1919968; active = well fitted curve in the direction sought with a large enough effect in the repeat runs; an effect the other way counts as inactive or inconclusive; also: nearly all actives have a fitted effect of over 55% in size; also: potency is read from the fitted curve at half-maximal effect)
Method in brief: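 Cells of the KeratinoSens line were plated at 1,500 per well and left for 5 h before compound transfer from DMSO stocks. After a 23 h incubation (37 C, 5% CO2), CellTiter-Fluor was added. Signal was taken as fluorescence intensity 1 h later.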

[2] = biological target: Gonadotropin-releasing hormone receptor (Homo sapiens) (UniProt P30968); assay: Human gonadotropin-releasing hormone receptor (GnRHR) small molecule agonists, calcium flux assay in GnRHR-HEK293 cells (AID 1920063); also: nearly all actives have a fitted effect of over 35% in size
Chain of Gonadotropin-releasing hormone receptor (Homo sapiens) (P30968 whole entry, looked up): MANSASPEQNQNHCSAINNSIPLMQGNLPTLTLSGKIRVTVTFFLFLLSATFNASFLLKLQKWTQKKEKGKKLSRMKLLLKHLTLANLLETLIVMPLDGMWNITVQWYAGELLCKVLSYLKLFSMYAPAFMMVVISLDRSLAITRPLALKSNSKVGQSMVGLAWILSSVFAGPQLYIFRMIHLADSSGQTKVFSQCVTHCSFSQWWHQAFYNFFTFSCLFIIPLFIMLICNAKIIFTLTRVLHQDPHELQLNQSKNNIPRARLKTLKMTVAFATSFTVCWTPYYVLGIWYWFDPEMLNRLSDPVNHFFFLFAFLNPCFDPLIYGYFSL
Method in brief: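 Compounds dissolved in DMSO are pin-transferred onto dye-loaded GnRHR-HEK293 cells, which were seeded 18 h before at 37 C/5% CO2. Calcium signal is read as fluorescence intensity at 1 s intervals for 3 min.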

[3] = biological target: KiSS-1 receptor (Homo sapiens) (UniProt Q969F8); assay: Human kisspeptin (KISS1R) small molecule agonists, calcium flux assay in KISS1R-HEK293 cells (AID 1920064; active = well fitted curve in the direction sought with a large enough effect in the repeat runs; an effect the other way counts as inactive or inconclusive)
Chain of KiSS-1 receptor (Homo sapiens) (Q969F8 whole entry, looked up): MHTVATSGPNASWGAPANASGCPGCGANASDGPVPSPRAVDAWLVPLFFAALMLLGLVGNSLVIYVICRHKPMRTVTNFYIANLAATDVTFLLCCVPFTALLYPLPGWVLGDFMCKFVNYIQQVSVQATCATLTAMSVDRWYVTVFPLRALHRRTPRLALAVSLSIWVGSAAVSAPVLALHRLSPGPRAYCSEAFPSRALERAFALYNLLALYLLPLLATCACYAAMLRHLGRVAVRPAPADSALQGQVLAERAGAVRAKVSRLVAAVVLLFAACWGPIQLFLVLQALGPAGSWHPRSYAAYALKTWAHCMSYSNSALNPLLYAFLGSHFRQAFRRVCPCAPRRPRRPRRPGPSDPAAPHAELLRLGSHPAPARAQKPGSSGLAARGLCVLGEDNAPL
Method in brief: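 Cell line: HEK293, stable human KISS1R. Dye loading 1 h at 37 C after 18 h culture. Read: kinetic fluorescence, 480/540 nm, 3 min at 1 s intervals.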

[4] = G protein-coupled receptor (GPCR) small molecule agonists, calcium flux assay: HEK293 wild type cell line counter screen (AID 1920065)
Method in brief: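 Tox21 10K compounds, 15 concentrations each in triplicate, pin-transferred in DMSO onto dye-loaded cells; kinetic read at 480/540 nm for 3 min, 1 s intervals.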

[5] = p53 small molecule agonists, cell-based qHTS assay with human liver microsomes (AID 1963577); also: potency is read from the fitted curve at half-maximal effect
Method in brief: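 Fluorescence of the beta-lactamase reporter in p53RE-bla cells, detected with LiveBLAzer substrate (2 h, room temperature, dark), served as the read-out after 16 h compound exposure at 37 C with human liver microsomes and NADPH, each 0.5 mg/mL final.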

[6] = p53 small molecule agonists, cell-based qHTS assay with rat liver microsomes (AID 1963578)
Method in brief: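 Cells carrying a p53 response element–beta-lactamase reporter were plated and rested 5 h, then dosed with compound in DMSO plus rat liver microsomes and NADPH, each at 0.5 mg/mL final. After 16 h at 37 C, LiveBLAzer substrate was added for 2 h.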

[7] = p53 small molecule agonists, cell-based qHTS assay with rat liver microsomes: qHTS cell viability counter screen (AID 1963580); also: nearly all actives have a fitted effect of over 45% in size
Method in brief: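 Counter screen for cytotoxicity under metabolic activation: rat liver microsomes and NADPH, 0.5 mg/mL final each, added with compounds to p53RE-bla HCT-116 cells; 16 h at 37 C, then ATP luminescence read.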

[8] = p53 small molecule agonists, cell-based qHTS assay: qHTS cell viability counter screen (AID 1963581); also: nearly all actives have a fitted effect of over 45% in size
Method in brief: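 ATP content measured by luminescence in HCT-116 p53RE-bla cells treated 16 h at 37 C, same wells as the reporter screen.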

[9] = biological target: 5-hydroxytryptamine receptor 2A (Homo sapiens) (UniProt P28223); assay: 5-hydroxytryptamine receptor 2A (HTR2A) small molecule antagonists, cell-based qHTS assay (AID 1963586); also: nearly all actives have a fitted effect of over 45% in size; also: potency is read from the fitted curve at half-maximal effect
Chain of 5-hydroxytryptamine receptor 2A (Homo sapiens) (P28223 whole entry, looked up): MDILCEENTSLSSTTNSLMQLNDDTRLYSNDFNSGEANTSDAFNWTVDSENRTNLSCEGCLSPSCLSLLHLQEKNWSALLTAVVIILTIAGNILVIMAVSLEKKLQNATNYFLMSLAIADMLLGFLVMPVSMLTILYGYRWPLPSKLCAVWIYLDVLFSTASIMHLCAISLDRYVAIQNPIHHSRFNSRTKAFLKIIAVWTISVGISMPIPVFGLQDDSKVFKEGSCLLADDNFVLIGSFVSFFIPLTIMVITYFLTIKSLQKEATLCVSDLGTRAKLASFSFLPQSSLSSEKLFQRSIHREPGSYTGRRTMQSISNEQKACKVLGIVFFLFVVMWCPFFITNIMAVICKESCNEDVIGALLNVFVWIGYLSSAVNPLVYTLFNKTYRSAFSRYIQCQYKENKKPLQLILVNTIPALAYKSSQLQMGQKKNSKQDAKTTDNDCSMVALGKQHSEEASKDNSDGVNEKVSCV
Method in brief: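 CHO cells stably expressing human HTR2A were plated for 18 h at 37 C, then loaded with calcium dye for 1 h. Compounds were preincubated 5 min at room temperature before DOI (4 nM solution) was added. Kinetic fluorescence was read for 3 min.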

[10] = biological target: 5-hydroxytryptamine receptor 2A (Homo sapiens) (UniProt P28223); assay: 5-hydroxytryptamine receptor 2A (HTR2A) small molecule agonists, cell-based qHTS assay (AID 1963587); also: nearly all actives have a fitted effect of over 30% in size
Method in brief: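 HTR2A-CHO cells, plated 18 h at 37 C/5% CO2, dye-loaded 1 h at 37 C; compounds in DMSO added by pin tool (agonist mode). Intracellular calcium flux read as kinetic fluorescence on FDSS over 2 min at 1 s intervals.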

[11] = biological target: Muscarinic acetylcholine receptor M1 (Homo sapiens) (UniProt P11229); assay: Cholinergic receptor muscarinic 1 (CHRM1) small molecule antagonists, cell-based qHTS assay (AID 1963588); also: nearly all actives have a fitted effect of over 40% in size; also: potency is read from the fitted curve at half-maximal effect
Chain of Muscarinic acetylcholine receptor M1 (Homo sapiens) (P11229 whole entry, looked up): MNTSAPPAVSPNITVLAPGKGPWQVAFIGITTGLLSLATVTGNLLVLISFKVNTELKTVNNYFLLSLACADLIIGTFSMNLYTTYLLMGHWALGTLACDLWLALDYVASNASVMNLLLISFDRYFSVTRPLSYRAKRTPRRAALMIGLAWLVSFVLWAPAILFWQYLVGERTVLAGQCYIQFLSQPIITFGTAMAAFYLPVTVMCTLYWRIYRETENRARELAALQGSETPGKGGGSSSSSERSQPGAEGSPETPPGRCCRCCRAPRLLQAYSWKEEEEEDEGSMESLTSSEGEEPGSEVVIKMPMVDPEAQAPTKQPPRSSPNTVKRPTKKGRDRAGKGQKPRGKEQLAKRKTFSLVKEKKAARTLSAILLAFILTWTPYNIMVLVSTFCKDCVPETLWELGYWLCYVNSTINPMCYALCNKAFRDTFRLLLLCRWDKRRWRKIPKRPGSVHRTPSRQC
Method in brief: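 Compounds were tested at 15 concentrations in three independent runs. Dye-loaded CHRM1-CHO cells were exposed 5 min at room temperature before stimulation by acetylcholine added at 50nM. Intracellular calcium was read kinetically on FDSS for 3 min.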

[12] = cAMP Responsive Elements (CRE) small molecule antagonists, cell-based qHTS assay (AID 1963591; active = well fitted inhibition curve with a large enough effect in the signal ratio in the repeat runs, not every such curve was filed as active; the % refers to the signal ratio)
Method in brief: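 First, CRE-bla HEK293T cells settled 18 h at 37 C. Next, compound and 0.25 uM final NKH477 were applied for 3 h. Last, LiveBLAzer B/G substrate was loaded for 2 h at room temperature.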

[13] = biological target: Beta-2 adrenergic receptor (Homo sapiens) (UniProt P07550); assay: Adrenergic beta2 receptor (ADRB2) small molecule antagonists, cell-based qHTS assay (AID 1963592); also: series mostly up to about 92 µM; nearly all actives have a fitted effect of over 50% in size
Chain of Beta-2 adrenergic receptor (Homo sapiens) (P07550 whole entry, looked up): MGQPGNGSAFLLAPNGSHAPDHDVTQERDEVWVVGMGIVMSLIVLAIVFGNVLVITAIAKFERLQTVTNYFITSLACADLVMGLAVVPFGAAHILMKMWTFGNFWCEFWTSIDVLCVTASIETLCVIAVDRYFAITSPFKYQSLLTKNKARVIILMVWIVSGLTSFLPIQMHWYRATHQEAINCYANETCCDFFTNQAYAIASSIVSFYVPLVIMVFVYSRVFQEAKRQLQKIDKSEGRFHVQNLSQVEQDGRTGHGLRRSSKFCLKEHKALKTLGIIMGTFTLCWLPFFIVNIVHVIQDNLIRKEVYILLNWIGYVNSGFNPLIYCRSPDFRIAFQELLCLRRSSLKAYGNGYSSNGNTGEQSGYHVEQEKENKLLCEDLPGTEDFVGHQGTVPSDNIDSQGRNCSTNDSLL
Method in brief: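 Assay format: CHO-ADRB2 cells, 18-20hr seeding at 37C/5% CO2, then compound plus 1nM isoproterenol agonist mix for 0.5hr RT. Homogeneous time-resolved fluorescence cAMP detection after 1hr, expressed as 665/615 nm ratio.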

[14] = biological target: D(2) dopamine receptor (Homo sapiens) (UniProt P14416); assay: Dopamine D2 receptor (DRD2) small molecule agonists, cell-based qHTS assay (AID 1963594); also: nearly all actives have a fitted effect of over 35% in size
Chain of D(2) dopamine receptor (Homo sapiens) (P14416 whole entry, looked up): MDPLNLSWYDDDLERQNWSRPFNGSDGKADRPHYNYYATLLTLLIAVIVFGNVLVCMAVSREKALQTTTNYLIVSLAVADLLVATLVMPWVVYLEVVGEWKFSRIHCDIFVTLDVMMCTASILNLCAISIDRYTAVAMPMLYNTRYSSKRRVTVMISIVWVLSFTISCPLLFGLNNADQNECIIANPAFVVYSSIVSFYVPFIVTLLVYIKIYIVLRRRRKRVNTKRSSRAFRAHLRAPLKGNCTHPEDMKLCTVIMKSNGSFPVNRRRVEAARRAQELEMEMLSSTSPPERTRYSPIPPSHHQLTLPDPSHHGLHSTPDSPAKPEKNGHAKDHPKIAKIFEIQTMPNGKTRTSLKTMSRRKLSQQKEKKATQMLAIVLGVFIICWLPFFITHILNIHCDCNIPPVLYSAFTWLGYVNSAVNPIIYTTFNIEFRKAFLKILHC
Method in brief: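 HEK293 cells stably expressing DRD2 were cultured 24 h at 37 C, then given Ro20-1724 (0.1 mM final) and compounds for 10 min at room temperature. NKH477 (200nM) was then added for 30 min. cAMP was read by HTRF.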

[15] = biological target: D(2) dopamine receptor (Homo sapiens) (UniProt P14416); assay: Dopamine D2 receptor (DRD2) small molecule antagonists, cell-based qHTS assay (AID 1963595; active = well fitted inhibition curve with a large enough effect in the signal ratio in the repeat runs, with a control signal flat; the % refers to the signal ratio)
Method in brief: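 Cells were plated and grown for 24 h at 37 °C. Ro20-1724 (0.1 mM final) went in first, then compound for 10 min. NKH477 (200 nM) with quinpirole (12 nM) followed for 30 min at RT, then HTRF detection reagents for 1 h.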

[16] = p53 small molecule agonists, cell-based qHTS assay with human liver microsomes: qHTS cell viability counter screen (AID 1963579); also: nearly all actives have a fitted effect of over 45% in size
Method in brief: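 Cytotoxicity counter screen: p53RE-bla, 4,000 cells/well; 5 h settle, 37 C/5% CO2; cpd + HLM 0.5 mg/mL + NADPH 0.5 mg/mL (final); 16 h, 37 C; CellTiter-Glo, 30 min RT, luminescence.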

[17] = p53 small molecule agonists, cell-based qHTS assay (AID 1963582; active = well fitted activation curve with a large enough effect in the signal ratio in the repeat runs, not every such curve was filed as active; the % refers to the signal ratio)
Method in brief: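 16 h compound exposure (37 C) of p53 response element–bla cells, preceded by 5 h recovery at 37 C/5% CO2; read-out via LiveBLAzer B/G FRET substrate, 2 h RT, fluorescence intensity.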

[18] = biological target: Muscarinic acetylcholine receptor M1 (Homo sapiens) (UniProt P11229); assay: Cholinergic receptor muscarinic 1 (CHRM1) small molecule agonists, cell-based qHTS assay (AID 1963589); also: nearly all actives have a fitted effect of over 35% in size
Method in brief: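 Homogeneous fluorescence calcium flux, agonist mode. Human M1-expressing CHO cells; compound dosed at 15 concentrations, three independent runs; signal sampled every 1 sec.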

[19] = cAMP Responsive Elements (CRE) small molecule agonists, cell-based qHTS assay (AID 1963590)
Method in brief: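 HEK 293T cells stably bearing CRE-bla were plated at 2,000 cells per well and rested 18 h. Compounds, positive controls or DMSO were added for 3 h at 37 C. LiveBLAzer B/G substrate was then loaded for 2 h at room temperature.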

[20] = biological target: Beta-2 adrenergic receptor (Homo sapiens) (UniProt P07550); assay: Adrenergic beta2 receptor (ADRB2) small molecule agonists, cell-based qHTS assay (AID 1963593);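 also: CHO cells stably overexpressing human ADRB2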
Method in brief: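 CHO cells stably over-expressing ADRB2 were plated overnight at 37C, then dosed with compounds plus a stimulation mix containing 100uM IBMX and 25uM Ro-20-1724 for 0.5hr at room temperature. cAMP was measured by HTRF competition, 1hr.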

Measured: Potency

Clc1ccc(-c2ccc(Cl)c(Cl)c2Cl)c(Cl)c1Cl
active: [1] 51.9 µM
not listed: [16] | [17] | [18] | [19] | [20]
inactive: all other assays above

N#CC(C#N)=Cc1ccc(O)c(O)c1
inactive: [1] | [2] | [3] | [4] | [6] | [16] | [7] | [8] | [17] | [14]

CCOP(=S)(OCC)SCS(=O)(=O)C(C)(C)C
active: [5] 1.82 µM
not listed: [6] | [7] | [20]
inactive: all other assays above

CC(C)Oc1cccc(NC(=O)c2ccccc2C(F)(F)F)c1
active: [11] 0.0119 µM
inactive: [1] | [2] | [3] | [4] | [6] | [16] | [17] | [10] | [18] | [14]

O=[N+]([O-])c1ccc(Nc2ccccc2)cc1
active: [1] 61.6 µM | [9] 16.9 µM and 16.8 µM
not listed: [8] | [12] | [16] | [17] | [19] | [20]
inactive: all other assays above

C[C@@H]1CC[C@H]2[C@@H](C)C(=O)O[C@@H]3O[C@@]4(C)CC[C@@H]1[C@]32OO4
not listed: [7] | [9] | [10] | [11] | [18]
inactive: all other assays above

C[C@]12Cc3cn[nH]c3C[C@@H]1CC[C@@H]1[C@@H]2CC[C@@]2(C)[C@H]1CC[C@]2(C)O
active: [1] 29.8 µM
not listed: [5] | [9] | [10] | [11] | [12] | [18] | [19] | [20]
inactive: all other assays above

CCCOc1nn(C(=O)NS(=O)(=O)c2ccccc2C(=O)OC)c(=O)n1C
not listed: [5]
inactive: all other assays above

CCOc1cc(OP(=S)(OC)OC)nc(CC)n1
not listed: [5] | [13] | [14] | [15]
inactive: all other assays above
